# This excerpt belongs to a sample that is enriched for hits.
# GRP78 ERSR act = qHTS for Inducers of the Endoplasmic Reticulum Stress Response (ERSR) in Human Glioma: qHTS. U87-MG GRP78 promoter luciferase reporter, 16 h. Potency, µM, without a hit: at the top dose activation, actives largely listed as activators. 420,000 compounds, 0.02% hits. AID 602332, 2012; note: series mostly up to about 76 µM; % of control where 0% means no effect; nearly all actives have a fitted effect of over 35% in size
#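 Stably transfected U87-MG glioma cells carrying a GRP78-based luciferase sensor; 16 h compound incubation. Luminescence end-point read 10 min after Bright-Glo addition at room temperature.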
# Sfp inh = qHTS Assay for Inhibitors of Bacillus subtilis Sfp phosphopantetheinyl transferase (PPTase) | AID 1490, 2009 | 310,000 compounds, 3.5% hits | Potency, µM, for the others: largest response in the series, negative = inhibition, hits mostly inhibitors | Biochemical Sfp PPTase activity, qHTS | 4'-phosphopantetheinyl transferase ffp (Bacillus subtilis), Q9F4F7;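 note: the enzyme is Sfp with the accession as filed and its product quenches rhodamine fluorescence; 0% = enzyme reaction without inhibitor and -100% = no enzyme wells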
#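 Sfp 15 nM + cpd, 15 min RT; start w/ rhodamine-CoA 5 uM, BHQ-2-YbbR 12.5 uM (final); 50 mM Hepes pH 7.6, 10 mM MgCl2, 0.01% NP-40, 0.01% BSA; read 525/598 nm at 0 and 30 min.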
# VDR inh = Inhibitors of the vitamin D receptor (VDR): qHTS. Vitamin D3 receptor (Homo sapiens), P11473. VDR-SRC2-3 peptide fluorescence polarization, 2 h. Potency, µM, for inactives: max response, negative = inhibition, actives largely listed as inhibitors. 400,000 compounds, 0.93% hits. AID 504847, 2011; note: % is set by controls: 0 for no effect and ±100 for the full control effect
# Target sequence (P11473 whole entry, looked up): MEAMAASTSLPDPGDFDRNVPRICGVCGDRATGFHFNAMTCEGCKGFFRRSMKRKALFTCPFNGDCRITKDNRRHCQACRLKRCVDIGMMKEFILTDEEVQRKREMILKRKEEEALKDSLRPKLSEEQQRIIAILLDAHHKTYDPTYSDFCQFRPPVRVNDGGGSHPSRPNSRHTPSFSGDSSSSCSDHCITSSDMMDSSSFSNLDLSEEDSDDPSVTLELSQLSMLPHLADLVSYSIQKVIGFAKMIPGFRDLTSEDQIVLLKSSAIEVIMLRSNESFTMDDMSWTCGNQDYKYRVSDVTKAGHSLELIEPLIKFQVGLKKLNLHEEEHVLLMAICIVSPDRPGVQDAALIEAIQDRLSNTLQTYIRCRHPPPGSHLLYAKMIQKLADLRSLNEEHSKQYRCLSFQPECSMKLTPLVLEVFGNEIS
#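 Signal is fluorescence polarization, reporting how far test compounds block the interaction of VDR with the SRC2-3 coregulator peptide after a 2 h room-temperature incubation.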
# G9a inh = qHTS Assay for Inhibitors of Histone Lysine Methyltransferase G9a; Histone-lysine N-methyltransferase EHMT2 (Homo sapiens), Q96KQ7; G9a H3K9 monomethylation, AlphaScreen, 2 h; Potency, µM (titrated, usually from 102 µM), for inactives: at the top dose activity, negative = inhibition, usual class: inhibitors; 350,000 compounds, 8.8% hits; AID 504332, 2011; note: % is set by controls: 0 for no effect and ±100 for the full control effect; nearly all actives have a fitted effect of over 75% in size
# Target sequence (Q96KQ7 913-1193 limits assumed): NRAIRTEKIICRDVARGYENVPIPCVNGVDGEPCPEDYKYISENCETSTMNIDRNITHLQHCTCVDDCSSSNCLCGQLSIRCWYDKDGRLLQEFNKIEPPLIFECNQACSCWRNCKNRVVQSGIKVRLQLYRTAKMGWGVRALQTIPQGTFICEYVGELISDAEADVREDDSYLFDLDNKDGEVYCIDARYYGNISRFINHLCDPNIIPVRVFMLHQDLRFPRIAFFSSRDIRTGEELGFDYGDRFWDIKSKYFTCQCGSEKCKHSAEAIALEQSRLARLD
#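 Compounds were preincubated with 20 nM G9a for 15 min, after which biotinylated H3K9 peptide (500 nM) and SAM (20 uM) started a 2 h room-temperature reaction. Monomethylated product was quantified by antibody-based AlphaScreen chemiluminescence.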
# ALOX12 inh = Primary qHTS assay for inhibitors of human arachidonate 12S-lipoxygenase (ALOX12): Round 2; Potency, µM (highest dose often 108 µM), for the others: top-dose activity change, negative = inhibition, most hits filed as inhibitors; AID 1671190, 2021; purified 12hLO, xylenol orange hydroperoxide absorbance; 580,000 compounds, 1.1% hits; note: % is set by controls: 0 for no effect and ±100 for the full control effect
#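 Purified human 12hLO (150 nM final) in 25 mM Hepes, 0.01% Triton X-100, pH 7.0 was preincubated 15 min at room temperature with compound. Then 40 uM arachidonic acid was added, 30 min. Hydroperoxide was read by Fe-XO absorbance ratio 573/405 nm.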
# * marks the source's active call; other numbers are inactive results; ? = inconclusive; · = no result given; [ ] = remark or other dose. Calls come from the whole dose curve; as a rule, active = well fitted curve in the direction sought with a large enough effect; inconclusive = small, poorly fitted or top-dose-only effect, or another doubt; inactive = no such curve, though single readings can be large; an effect the other way counts as inactive or inconclusive. Potency is the fitted concentration of half-maximal effect.
SMILES,GRP78 ERSR act,Sfp inh,VDR inh,G9a inh,ALOX12 inh
CCOC(=O)C(NC(=O)c1ccccc1)C(C)C (configuration not stated),·,·,·,·,8.4%
CCCCCCCNC(=O)c1ccc(Nc2ccc(-c3cccc(C)c3)nn2)cc1,·,·,·,·,-2.5%
CCN(CC)S(=O)(=O)c1ccc(C(C)NCc2sccc2C)cc1 (configuration not stated),·,·,·,·,-11.7%
CC(=O)/C(=N/Nc1ccc(Br)cc1)N1CCCc2ccccc21,-4.2%,-5.6%,-17.6%,·,82.4%
O=C(O)c1cc(=O)n(Cc2ccccc2)c(=O)[nH]1,-2.0%,?,-12.0%,15.8µM*,?
COc1ccc(C2CCCN2C(=O)CSc2nnnn2C2CCCC2)cc1 (configuration not stated),·,·,·,·,15.5%
CCOC(=O)c1ccc(NC(=S)NNC(=O)C2(C)CC2(Cl)Cl)cc1 (configuration not stated),-6.6%,-5.6%,-18.1%,10µM*,267.1%
COc1cc(C(=O)Nc2ccccc2C(=O)NCc2cccnc2)cc(OC)c1OC,0.5%,9.4%,-13.3%,23.5%,19.5%
O=C(CN1C(=O)c2ccccc2C1=O)OCC(=O)c1ccc(F)cc1,1.1%,·,-3.8%,50.1µM*,-13.0%
CS(=O)(=O)c1ccc(OCCOc2ccc(F)cc2)cc1,·,·,·,·,6.9%
S=c1[nH]nc(Cc2cccc3ccccc23)o1,-2.7%,12.0%,-0.7%,2.24µM*,?
CC1CCCN(C(=O)C2CCN(CCCc3ccccc3)CC2)C1 (configuration not stated),-1.3%,?,31.1%,15.8µM*,?
Cc1ccc2[nH]c3c(c2c1)CN(C(=O)CN1CCN(c2cccc(C)c2C)CC1)CC3,-2.7%,1.8%,-0.7%,?,39.8µM*
CCC(C)NC(=O)C1=CCN(S(=O)(=O)c2ccc(C)cc2)CC1 (configuration not stated),-0.1%,1.3%,-9.3%,50.1µM*,1.5%
CCOC(=O)C1=CCN(S(=O)(=O)c2ccc(C)cc2)C1c1ccccc1 (configuration not stated),-6.1%,·,·,·,3.4%
C=CCOC(=O)C(C#N)c1nc2ccccc2nc1N1CCC(Cc2ccccc2)CC1 (configuration not stated),·,·,·,·,0.1%
CN(C)S(=O)(=O)c1ccc(Cl)c(C(=O)Nc2ccccc2[N+](=O)[O-])c1,-4.3%,5.3%,-19.2%,2.8%[59 µM],-13.8%
COc1ccccc1-c1cc2c(nc1-c1ccccc1)nc(C(=O)NC1CCN(C)CC1)n2C,·,·,·,·,56.2%
CCc1cc(CC)n(-c2nc3c(c(=O)n(CC(N)=O)c(=O)n3C)n2CC(C)C)n1,·,·,·,·,17.1%
CCOC(=O)c1ccccc1NC(=O)CN1CCCN(Cc2cccc(OC)c2)S1(=O)=O,·,·,·,·,31.7%
Cc1ccc(S(=O)(=O)NC2=C(N3CCN(c4ccccc4F)CC3)C(=O)c3ccccc3C2=O)cc1,1.2%,-10.1%,-18.3%,-8.2%[0.501 µM],-20.0%
O=S(=O)(O)c1ccc2c(N=Nc3ccc(S(=O)(=O)O)c4ccccc34)c(O)c(S(=O)(=O)O)cc2c1,-7.3%,-23.0%,-3.3%,28.2µM*,·
CCCCOc1ccc2c(c1)/C(=C(\C(Cl)=C(Cl)Cl)[N+](=O)[O-])N2,-2.7%,14.8%,-10.5%,44.7µM*,?
CC(CCc1ccco1)NC(=O)c1cc2c(-c3ccccc3F)nn(C)c2s1 (configuration not stated),-3.7%,44.7µM*,-20.3%,89.1µM*,-28.5%
CC1=[N+](C)c2ccc3ccccc3c2C1(C)C,-4.9%,?,44.7µM*,8.91µM*,?
SMILES,GRP78 ERSR act,Sfp inh,VDR inh,G9a inh,ALOX12 inh
Cc1ccccc1CCC1CCCN(S(=O)(=O)c2cccnc2)C1 (configuration not stated),·,·,·,·,33.0%
O=[N+]([O-])c1cc(/C=N/N/C(=N/c2ccccn2)c2ccccn2)ccc1O,4.8%,12.4%,-10.5%,50.1µM*,43.3%
CCc1cc(Cn2nc(-c3ccccc3)cc2C(=O)NCc2cccs2)on1,-1.1%,·,4.3%,3.3%[2.33 µM],8.91µM*
Cc1nn(-c2ccccc2)c(Cl)c1/C=N/Nc1ccc(Cl)c(C(=O)O)c1,-12.6%,2.4%,-11.2%,3.55µM*,-16.0%
CC(=O)c1cnn(-c2cc(Oc3ccc(C#N)cc3)nc(C)n2)c1C,·,·,·,·,1.3%
CCCn1c(N)c(N(CCOC)C(=O)c2ccc(-c3ccccc3)cc2)c(=O)[nH]c1=O,0.3%,·,3.5%,-15.6%[12.7 µM],-5.2%
CCCC(=O)N1c2ccccc2-c2nnc(SC)nc2OC1C (configuration not stated),·,·,·,·,-1.4%
Cn1c(=O)c(C(=O)CN2CCc3ccccc32)c(N)n(Cc2ccccc2)c1=O,-5.6%,15.7%,?,35.5µM*,-18.0%
COc1ccccc1NC(=O)CCS(=O)(=O)c1cc2c3c(c1)CCN3C(=O)CC2,0.5%,·,0.6%,20µM*,?
CCCCCCCCCn1c2c(c(=N)c3c1CCC3)CCCC2,-14.6%,44.7µM*,-4.8%,-39.2%,·
CN1CCN(c2nc(-c3ccc(Cl)c(Cl)c3)nc3ccccc23)CC1,·,-9.6%,·,-1.1%,·
COc1ccc(OCCCC(=O)Oc2ccc3oc4ccccc4c3c2)cc1,·,·,·,·,12.6µM*
Cc1cc(Nc2ccc(F)c(Cl)c2)n2nc(C)nc2n1,-5.5%,9.1%,5.9%,?,?
O=S(=O)(c1ccc(NC(=S)NCc2ccco2)cc1)N1CCCCC1,-2.2%,9.3%,4.7%,56.2µM*,?
CCOc1ccc(NC(=O)C/C(C)=N/NC(=O)c2cnccn2)cc1,1.4%,-24.5%,6.3%,5.9%[0.501 µM],5.9%
Cc1nc(C)c(-c2csc(Nc3ccccn3)n2)s1,-3.2%,-21.5%,-0.4%,?,?
Cc1cccc(NC(=S)NNC(=S)NC2CCCCC2)c1C,0.8%,?,-11.8%,1.26µM*,-11.8%
CCOC(=O)c1ccccc1NC(=O)c1ccc(N2CCCCS2(=O)=O)cc1Cl,·,·,·,·,-4.6%
O=C(NCC(c1cccs1)N1CCOCC1)c1cc(=O)c2cc(Br)ccc2o1 (configuration not stated),·,·,·,·,0.7%
O=C(C1=NN[C@@H]2C(=O)N(c3cccc(F)c3)C(=O)[C@H]12)c1ccc2ccccc2n1,0.3%,18.6%,-18.7%,?,7.0%
OCCNCCCCSc1ccc(Cl)cc1,-3.5%,-21.7%,-3.7%,11.2µM*,?
Cc1ccc(NC(=O)N2CC3CCCN3c3ccccc32)c(C)c1 (configuration not stated),-2.9%,·,-2.6%,-4.1%[59 µM],-4.0%
CC1CCc2[nH]c3ccc(C(=O)N4CCCC(C(F)(F)F)C4)cc3c2C1 (configuration not stated),0.7%,·,?,35.5µM*,13.1%
Cc1ccc(Cl)cc1N1CCN(C(=O)CCS(=O)(=O)c2cccc3nsnc23)CC1,·,·,·,·,-23.5%
O=C(O)C1CSC(CCc2ccccc2)N1 (configuration not stated),-3.6%,79.4µM*,12.4%,?,?
SMILES,GRP78 ERSR act,Sfp inh,VDR inh,G9a inh,ALOX12 inh
CCN(CC)S(=O)(=O)c1ccc(NC(=O)COC(=O)c2nn(C)c(=O)c3ccccc23)cc1,·,·,·,·,-6.1%
COc1ccc(NC(=O)C2CCN(C(=O)C3CC(=O)N(c4ccc(C)cc4)C3)CC2)c(OC)c1 (configuration not stated),-4.4%,4.2%,26.3%,-18.9%,9.4%
COc1ccccc1NC(=O)C(=O)NCCCN1CCCC1=O,0.2%,·,3.8%,?,-3.7%
O=C(CCc1ccsc1)N(Cc1ccccn1)C1CC1,·,·,·,·,0.1%
Cc1nc(N2CCN(C(=O)C(N)=O)CC2)c(C#N)c2c1CCCC2,·,·,·,·,9.1%
CC(C)CCO[C@H]1COCCN(Cc2ccccn2)C1,·,·,·,·,65.2%[176 µM]
COc1ccc(-c2csc(NC(=O)c3cc(C)oc3C)n2)cc1OC,1.1%,-20.1%,14.3%,50.1µM*,18.2%
Cc1ccc2nc(Cl)c3cc(C(=O)N(CCN(C)C)Cc4ccco4)sc3c2c1,-5.9%,-9.7%,-10.9%,50.1µM*,-24.3%
